Source: PubChem
HSP90 inh = HSP90 refolding inhibition in rabbit reticulocyte lysate. hit rate 0.91% among 290,000. inhibition, % at 5.6 µM. AID 1789. luciferase refolding luminescence, 3 h;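 active means inhibition above the screen-wide mean plus 3 SD, computed separately per campaign, cut at about 16% in these data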;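 further: inhibitors lower the luminescence because luciferase stays unfolded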
TWEAK Fn14 block = inhibitors of TWEAK-Fn14 interaction signaling; AID 1159606; hit rate 2% among 360,000; inhibition, % at 10 µM; TWEAK-stimulated Fn14 reporter cells, luciferase luminescence, 8 h; in the data active means inhibition above about 50%
TROY signal inh = blocks TROY-dependent signaling in reporter cells | inhibition, % at 10 µM | AID 1347056 | hit rate 0.98% among 360,000 | Q293 LMP1-TROYcd NF-kB luciferase reporter, 4 h;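 active means compounds whose plate-normalised and pattern-corrected inhibition of the luciferase reporter signal at the single screening dose is 50% or more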
LGR2 inh = inhibitors of bursicon-induced Drosophila LGR2 receptor cAMP signaling; AID 720647; inhibition, % at 9.99 µM; HEK293 LGR2, CRE-luciferase, bursicon-stimulated, 4 h; hit rate 0.35% among 380,000;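 active means drop in luminescence signal, shown as inhibition above about 50% in the replicate tests, limit read from the data, passing the limit was not always enough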;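 further: agonist challenge used bursicon conditioned medium at about half maximal strength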
Large screens that a line does not name were inactive. The list is not random: actives were taken first. Their share in the collection is about 2.2%.

COc1ccc(N2C(=O)N(Cc3ccc(C)cc3)c3ccccc3S2(=O)=O)cc1	HSP90 inh 26.9
Cc1ccc(C)c(N2CCN(C(=O)Cn3cccc3)CC2)c1	none
Nc1ccc(Oc2ccccc2-c2ccccc2)cc1	TWEAK Fn14 block 82.5, TROY signal inh 68.5 (no result: HSP90 inh, LGR2 inh)
Oc1ccc2ccccc2c1N=Nc1ccccc1F	none
CC(C)NC(=O)c1c(O)c2cccc3c2n(c1=O)CCC3	none
CCS(=O)(=O)Nc1ccc2c(c1)C(=O)N(C)C[C@@H](OC)[C@@H](C)CN(C(=O)C1CC1)[C@H](C)CO2	none (no result: HSP90 inh, TWEAK Fn14 block, TROY signal inh)
COc1ccc(-c2cnc(C(O)c3ccccc3)[nH]2)cc1 (stereo not drawn)	TROY signal inh 50.8 (no result: HSP90 inh)
CCC(C(=O)NC(C)CCc1ccco1)n1nc(C)n2c(cc3occc32)c1=O (stereo not drawn)	none (no result: LGR2 inh)
C=CCOC(=O)c1[nH]c2c(c1C)C(=O)CC(c1cc(OC)c(OC)c(OC)c1)C2 (stereo not drawn)	TWEAK Fn14 block 64 (no result: LGR2 inh)
COc1ccccc1C(=O)NNC(=O)c1ccc(O)cc1	none (no result: HSP90 inh)
COC(=O)c1sc(NC(=O)c2cc3c(s2)CCCC3)nc1C	none (no result: LGR2 inh)
CC(C)=CCc1c(O)cc2c(c1O)C(=O)CC(c1ccccc1)O2 (stereo not drawn)	none (no result: HSP90 inh, LGR2 inh)
O=[N+]([O-])c1c(Nc2ccccc2O)cc(Cl)c2nonc12	TROY signal inh 64
C#CCN(C[C@@H]1[C@@H](OC(=O)Nc2cccs2)[C@@H](OC(=O)Nc2cccs2)Cn2c(=O)ccc(=O)n21)S(=O)(=O)c1ccc(C)cc1	TWEAK Fn14 block 108, TROY signal inh 73 (no result: HSP90 inh)
CC(C)NC(=O)N(C)C[C@H]1Oc2ccc(NS(=O)(=O)c3cn(C)cn3)cc2CC(=O)N([C@@H](C)CO)C[C@@H]1C	none (no result: HSP90 inh, TWEAK Fn14 block, TROY signal inh)
CC(C)OCCCN1CN(S(=O)(=O)c2ccccc2)c2nc3ccccc3nc21	TWEAK Fn14 block 77 (no result: TROY signal inh, LGR2 inh)
CCCCNc1ncnc2c1cnn2-c1ccc(Cl)cc1	none
Cc1cc(C(=O)Nc2ccc3c(c2)C(=O)N(C)[C@@H]2CC[C@H](CC(=O)N[C@H](C)c4ccccc4)O[C@H]2CO3)no1	none (no result: HSP90 inh, TWEAK Fn14 block, TROY signal inh)
Cc1ccc(S(=O)(=O)Nc2cccc3ncccc23)s1	TWEAK Fn14 block 108, TROY signal inh 85 (no result: LGR2 inh)
Cc1ccc(S(=O)(=O)Nc2ccc3c(c2)C(=O)N([C@H](C)CO)C[C@@H](C)[C@H](CN(C)S(=O)(=O)c2c(C)noc2C)OCCCC[C@H](C)O3)cc1	none (no result: HSP90 inh, TWEAK Fn14 block, TROY signal inh)
C[C@H]1CN([C@@H](C)CO)C(=O)c2cc(NC(=O)CCC(F)(F)F)ccc2O[C@H]1CN(C)Cc1ccc(C(=O)Nc2ccccc2N)cc1	none (no result: HSP90 inh, TWEAK Fn14 block, TROY signal inh)
c1ccc(-c2ccc(C3=Nn4c(nnc4-c4cc(-c5ccccc5)n[nH]4)SC3)cc2)cc1	none
COc1ccc(-c2csc(NC(=O)c3ccc(OCC(=O)N4CCOCC4)c(OC)c3)n2)cc1OC	TWEAK Fn14 block 81.5, TROY signal inh 70.8 (no result: LGR2 inh)
CCOc1cc(/C=C(\C#N)C(=O)Nc2cccc(C(=O)O)c2)cc(Br)c1OC(=O)c1ccc(OC)cc1	TROY signal inh 62
CN1C(=O)/C(=C/c2cc(N=Nc3ccccc3)ccc2O)SC1=S	TWEAK Fn14 block 65, TROY signal inh 54
Cc1sc2ncnc(N/N=C/c3ccc(O)cc3)c2c1C	TWEAK Fn14 block 52
COc1ccc(NC(=O)N2CCCC2C(=O)NCc2ccc(F)cc2)cc1 (stereo not drawn)	none (no result: LGR2 inh)
CCOCCOC(=O)C1=C(C)N(C)C(=O)NC1c1ccccc1Cl (stereo not drawn)	TWEAK Fn14 block 53 (no result: TROY signal inh, LGR2 inh)
CCS(=O)(=O)NCC[C@@H]1CC[C@@H](NC(=O)C2CC2)[C@@H](CO)O1	none (no result: HSP90 inh, TWEAK Fn14 block, TROY signal inh)
O=C(CSc1ncnc2c1oc1ccccc12)Nc1ccccc1C(F)(F)F	TWEAK Fn14 block 91, TROY signal inh 82
Cc1c(C(=O)NCC2COc3ccccc3O2)oc2ccc(S(=O)(=O)N3CCOCC3)cc12 (stereo not drawn)	TWEAK Fn14 block 57 (no result: LGR2 inh)
Cc1noc(C)c1S(=O)(=O)Nc1ccc2c(c1)C(=O)N([C@H](C)CO)C[C@H](C)[C@H](CN(C)S(=O)(=O)c1ccccc1)OCCCC[C@H](C)O2	none (no result: HSP90 inh, TWEAK Fn14 block, TROY signal inh)
CC(=O)N(C)c1ccc(N=Nc2ccc3ncccc3c2)cc1	TWEAK Fn14 block 62, LGR2 inh 66 (no result: HSP90 inh)
COc1ccccc1C#Cc1ccc2c(c1)[C@H]1[C@H](CCN1S(=O)(=O)c1ccc(C)cc1)[C@@H](CO)N2	none (no result: HSP90 inh, TWEAK Fn14 block, TROY signal inh)
CC1=C(C(=O)Nc2ccccc2)C(c2ccco2)C(C#N)=C(SCC(=O)OC(C)C)N1 (stereo not drawn)	TWEAK Fn14 block 59 (no result: LGR2 inh)
COc1ccccc1CN1C[C@H](C)[C@@H](OC)CN(C)C(=O)c2ccc(NC(C)=O)cc2OC[C@H]1C	none (no result: HSP90 inh, TWEAK Fn14 block, TROY signal inh)
Cc1sc2ncnc(N3CCC(C(=O)Nc4ccc(Br)cc4Br)CC3)c2c1C	TROY signal inh 56.0 (no result: HSP90 inh)
Cc1csc(NC(=O)C2CC(=O)N(c3ccc4c(c3)OCCO4)C2)n1 (stereo not drawn)	none (no result: HSP90 inh)
CC(C)=CCc1c(O)ccc2c1OC(c1ccc(O)c(O)c1)CC2=O (stereo not drawn)	TWEAK Fn14 block 75
